In PubChem BioAssay AID1159580 (chemical genetic matrix, 2015):
About 2,000 (36%) of roughly 5,500 compounds were called active. Inconclusive results (about 18%) are left out. Rule as the data show it: active = normalized growth mostly below about 0.91 (no sharp cut-off); inconclusive = no clear call, values can overlap the other calls; inactive = mostly above about 0.92. This is one part of the list.

Test: chemical genetic growth profiling, strain panel (AID 1159580);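 also: tested at 20 µM; growth read once vehicle control cultures reached saturation at 30 °C; 1 = growth at the plate median or of vehicle wells; lower values mean less growth of the strain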
Conditions: growth OD

Measured: normalized growth

CCOP(=S)(OCC)Oc1cc(C)nc(C(C)C)n1
inactive: S. cerevisiae deletion strains, locus YAL013W, strain DEP1, stronger effect = lower value 0.978 | S. cerevisiae deletion strains, locus YBR021W, strain FUR4, stronger effect = lower value 1.03 | S. cerevisiae deletion strains, locus YBR229C, strain ROT2, stronger effect = lower value 0.955 | S. cerevisiae deletion strains, locus YCL029C, strain bik1, stronger effect = lower value 0.985 | S. cerevisiae deletion strains, locus YDL035C, strain GPR1, stronger effect = lower value 0.946 | S. cerevisiae deletion strains, locus YDL074C, strain BRE1, stronger effect = lower value 0.901 | S. cerevisiae deletion strains, locus YDL101C, strain DUN1, stronger effect = lower value 0.96 | S. cerevisiae deletion strains, locus YDL134C, strain PPH21, stronger effect = lower value 0.995 | S. cerevisiae deletion strains, locus YDL185W, strain tfp1, stronger effect = lower value 0.972 | S. cerevisiae deletion strains, locus YDL192W, strain arf1, stronger effect = lower value 0.985 | S. cerevisiae deletion strains, locus YDR101C, strain arx1, stronger effect = lower value 1 | S. cerevisiae deletion strains, locus YDR150W, strain NUM1, stronger effect = lower value 0.984 | S. cerevisiae deletion strains, locus YDR162C, strain NBP2, stronger effect = lower value 0.976 | S. cerevisiae deletion strains, locus YDR318W, strain mcm21, stronger effect = lower value 0.98 | S. cerevisiae deletion strains, locus YDR388W, stronger effect = lower value 0.991 | S. cerevisiae deletion strains, locus YDR502C, strain sam2, stronger effect = lower value 0.994 | S. cerevisiae deletion strains, locus YEL061C, strain CIN8, stronger effect = lower value 0.989 | S. cerevisiae deletion strains, locus YER110C, stronger effect = lower value 0.981 | S. cerevisiae deletion strains, locus YER155C, strain BEM2, stronger effect = lower value 0.996 | S. cerevisiae deletion strains, locus YER167W, strain BCK2, stronger effect = lower value 0.99 | S. cerevisiae deletion strains, locus YGL078C, strain dbp3, stronger effect = lower value 0.995 | S. cerevisiae deletion strains, locus YGL086W, strain mad1, stronger effect = lower value 0.989 | S. cerevisiae deletion strains, locus YGL248W, strain PDE1, stronger effect = lower value 0.961 | S. cerevisiae deletion strains, locus YGR078C, strain PAC10, stronger effect = lower value 0.976 | S. cerevisiae deletion strains, locus YGR135W, strain pre9, stronger effect = lower value 0.995 | S. cerevisiae deletion strains, locus YGR229C, strain SMI1, stronger effect = lower value 0.991 | S. cerevisiae deletion strains, locus YGR252W, strain gcn5, stronger effect = lower value 0.998 | S. cerevisiae deletion strains, locus YHR030C, strain SLT2, stronger effect = lower value 0.988 | S. cerevisiae deletion strains, locus YHR079C, strain IRE1 (second series), stronger effect = lower value 0.994 | S. cerevisiae deletion strains, locus YHR094C, strain hxt1, stronger effect = lower value 0.996 | S. cerevisiae deletion strains, locus YHR129C, strain ARP1, stronger effect = lower value 0.977 | S. cerevisiae deletion strains, locus YHR200W, strain rpn10, stronger effect = lower value 0.993 | S. cerevisiae deletion strains, locus YIL066C, strain RNR3, stronger effect = lower value 0.979 | S. cerevisiae deletion strains, locus YIL073C, strain SPO22, stronger effect = lower value 1.01 | S. cerevisiae deletion strains, locus YIL125W, strain kgd1, stronger effect = lower value 0.993 | S. cerevisiae deletion strains, locus YIR030C, strain dcg1, stronger effect = lower value 0.995 | S. cerevisiae deletion strains, locus YJL095W, strain BCK1, stronger effect = lower value 0.973 | S. cerevisiae deletion strains, locus YJL134W, strain LCB3, stronger effect = lower value 0.982 | S. cerevisiae deletion strains, locus YJL168C, strain set2, stronger effect = lower value 0.987 | S. cerevisiae deletion strains, locus YJL187C, strain SWE1 (second series), stronger effect = lower value 0.978 | S. cerevisiae deletion strains, locus YJR043C, strain POL32, stronger effect = lower value 0.991 | S. cerevisiae deletion strains, locus YJR075W, strain HOC1, stronger effect = lower value 0.977 | S. cerevisiae deletion strains, locus YKL009W, strain mrt4, stronger effect = lower value 0.949 | S. cerevisiae deletion strains, locus YKL068W, stronger effect = lower value 0.993 | S. cerevisiae deletion strains, locus YKL085W, strain MDH1 (second series), stronger effect = lower value 0.988 | S. cerevisiae deletion strains, locus YKL085W, strain MDH1, stronger effect = lower value 0.988 | S. cerevisiae deletion strains, locus YKL190W, strain CNB1, stronger effect = lower value 0.993 | S. cerevisiae deletion strains, locus YKR001C, strain vps1, stronger effect = lower value 0.999 | S. cerevisiae deletion strains, locus YLR039C, strain RIC1, stronger effect = lower value 0.966 | S. cerevisiae deletion strains, locus YLR058C, strain SHM2, stronger effect = lower value 0.971 | S. cerevisiae deletion strains, locus YLR102C, strain apc9, stronger effect = lower value 0.987 | S. cerevisiae deletion strains, locus YLR262C, strain YPT6, stronger effect = lower value 0.946 | S. cerevisiae deletion strains, locus YLR268W, strain sec22, stronger effect = lower value 0.993 | S. cerevisiae deletion strains, locus YLR330W, strain CHS5, stronger effect = lower value 0.989 | S. cerevisiae deletion strains, locus YLR342W, strain FKS1 (second series), stronger effect = lower value 0.975 | S. cerevisiae deletion strains, locus YLR371W, strain rom2, stronger effect = lower value 0.995 | S. cerevisiae deletion strains, locus YLR418C, strain cdc73, stronger effect = lower value 0.959 | S. cerevisiae deletion strains, locus YML016C, strain PPZ1, stronger effect = lower value 0.993 | S. cerevisiae deletion strains, locus YML032C, strain rad52, stronger effect = lower value 0.989 | S. cerevisiae deletion strains, locus YML124C, strain tub3, stronger effect = lower value 0.998 | S. cerevisiae deletion strains, locus YMR078C, strain ctf18, stronger effect = lower value 0.991 | S. cerevisiae deletion strains, locus YMR223W, strain ubp8, stronger effect = lower value 0.988 | S. cerevisiae deletion strains, locus YMR263W, strain SAP30, stronger effect = lower value 0.98 | S. cerevisiae deletion strains, locus YMR307W, strain GAS1, stronger effect = lower value 0.976 | S. cerevisiae deletion strains, locus YNL067W, strain RPL9B, stronger effect = lower value 0.972 | S. cerevisiae deletion strains, locus YNL128W, strain TEP1, stronger effect = lower value 0.957 | S. cerevisiae deletion strains, locus YNL153C, strain GIM3, stronger effect = lower value 0.984 | S. cerevisiae deletion strains, locus YNL233W, strain BNI4, stronger effect = lower value 0.984 | S. cerevisiae deletion strains, locus YNL250W, strain rad50, stronger effect = lower value 0.984 | S. cerevisiae deletion strains, locus YNL271C, strain bni1, stronger effect = lower value 0.992 | S. cerevisiae deletion strains, locus YNL298W, strain CLA4, stronger effect = lower value 0.995 | S. cerevisiae deletion strains, locus YNL307C, strain MCK1, stronger effect = lower value 0.998 | S. cerevisiae deletion strains, locus YNL322C, strain KRE1, stronger effect = lower value 0.978 | S. cerevisiae deletion strains, locus YNR052C, strain pop2, stronger effect = lower value 0.99 | S. cerevisiae deletion strains, locus YOL006C, strain TOP1, stronger effect = lower value 0.967 | S. cerevisiae deletion strains, locus YOL012C, strain htz1 0.881 | S. cerevisiae deletion strains, locus YOL147C, strain pex11, stronger effect = lower value 0.998 | S. cerevisiae deletion strains, locus YOR061W, strain CKA2, stronger effect = lower value 0.967 | S. cerevisiae deletion strains, locus YOR069W, strain VPS5, stronger effect = lower value 0.989 | S. cerevisiae deletion strains, locus YOR136W, strain idh2, stronger effect = lower value 0.986 | S. cerevisiae deletion strains, locus YOR144C, strain elg1, stronger effect = lower value 0.995 | S. cerevisiae deletion strains, locus YOR184W, strain ser1, stronger effect = lower value 0.987 | S. cerevisiae deletion strains, locus YOR316C, strain cot1, stronger effect = lower value 0.975 | S. cerevisiae deletion strains, locus YPL055C, strain LGE1, stronger effect = lower value 0.956 | S. cerevisiae deletion strains, locus YPL241C, strain CIN2, stronger effect = lower value 0.989 | S. cerevisiae deletion strains, locus YPR119W, strain clb2, stronger effect = lower value 0.997 | S. cerevisiae deletion strains, locus YPR141C, strain kar3, stronger effect = lower value 0.984 | S. cerevisiae deletion strains, locus YPR163C, strain tif3, stronger effect = lower value 1 | S. cerevisiae deletion strains, locus YPR167C, strain met16, stronger effect = lower value 0.987 | S. cerevisiae deletion strains, strain wtn01, stronger effect = lower value 1 | S. cerevisiae strains, strain wild type, stronger effect = lower value 0.987
